Compound activity (PubChem)
Only some compounds are listed: those with a hit (about 2.4% of all), similar ones and a draw of the others.
Cruzain inh Det = qHTS Assay for Promiscuous and Specific Inhibitors of Cruzain (with detergent); Cruzipain (Trypanosoma cruzi), P25779; purified cruzain, Z-FR-AMC fluorescence, 0.01% Triton; Potency, µM, actives largely listed as inhibitors; 0.43% of 200,000 active; AID 1478, 2009; also: nearly all actives have a fitted effect of over 40% in size
Target sequence (P25779 123-467 limits assumed): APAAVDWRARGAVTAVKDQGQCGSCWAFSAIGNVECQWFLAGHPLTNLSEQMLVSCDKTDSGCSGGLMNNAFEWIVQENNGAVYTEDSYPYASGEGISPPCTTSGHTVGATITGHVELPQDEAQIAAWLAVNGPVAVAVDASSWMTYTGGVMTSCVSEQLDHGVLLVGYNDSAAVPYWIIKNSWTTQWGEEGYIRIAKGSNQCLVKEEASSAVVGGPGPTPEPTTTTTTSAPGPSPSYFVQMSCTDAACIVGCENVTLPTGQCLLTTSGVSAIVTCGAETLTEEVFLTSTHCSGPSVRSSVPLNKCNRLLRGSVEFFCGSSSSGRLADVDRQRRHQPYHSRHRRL
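Read-out: AMC fluorescence (360 nm excitation, 450 nm emission), four reads over 2 min, first-to-third difference used. Conditions: cruzain 1.5 nM, Z-FR-AMC 2 uM, pH 5.5 acetate, 5 mM DTT, 0.01% Triton X-100.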
Cruzain inh noDet = qHTS Assay for Promiscuous and Specific Inhibitors of Cruzain (without detergent) | Potency, µM, most hits filed as inhibitors | 2.3% of 200,000 active | purified cruzain, Z-FR-AMC fluorescence, no detergent | Cruzipain (Trypanosoma cruzi), P25779; also: nearly all actives have a fitted effect of over 40% in size
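Purified cruzain at 1.5 nM, pre-incubated 15 min with compound at room temperature in 100 mM sodium acetate pH 5.5, 5 mM DTT, 0.00005% Triton X-100. Reaction started with 2 uM Z-FR-AMC; AMC fluorescence increase over 60 s gives rate.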
Numbers stand for hits; – = inactive; ? = inconclusive. Calls follow the shape of the dose curve; as a rule, active = well fitted curve in the direction sought with a large enough effect; inconclusive = small, poorly fitted or top-dose-only effect, or another doubt; inactive = no such curve, though single readings can be large; an effect the other way counts as inactive or inconclusive.

SMILES	Cruzain inh Det	Cruzain inh noDet
Cc1ccc(-n2nnnc2SCC(=O)NCCc2ccccc2)cc1C	–	–
Cc1ccc(SCc2cc(=O)[nH]c(/N=C(\N)Nc3cccc4ccccc34)n2)cc1	–	31.6µM
N#C/C(=C\N1CCNC1=S)C(=O)c1ccc2ccccc2c1	–	?
CCNC(=O)CN1C(=O)NC2(CCCCCC2)C1=O	–	–
Cc1cccc(NS(=O)(=O)c2ccc3c(c2)Cc2cc(S(=O)(=O)Nc4cccc(C)c4C)ccc2-3)c1C	–	3.98µM
Cc1ccc(NCC(=O)N/N=C/c2cc3ccccc3nc2Cl)cc1	–	25µM
CCOc1ccc(N2CC(NC(=O)c3ccc4c(c3)OCO4)CC2=O)cc1 (stereo not given)	–	–
CN1C(=O)C2(c3ccccc31)N(c1ccc(F)c(Cl)c1)C(=O)CS2(=O)=O (stereo not given)	–	?
CCC1CCc2nc3sc(C(=O)Nc4cccc(F)c4)c(N)c3cc2C1 (stereo not given)	–	5µM
CCOc1cccc(C2c3[nH]c4ccccc4c3CCN2C(=O)CSCc2ccc(F)cc2)c1 (stereo not given)	–	–
COc1ccccc1NC(=O)CSc1nc2ccccc2cc1Cc1ccccc1	–	20µM
O=C1C(C=NCc2ccncc2)=C(O)c2ccccc21	–	–
CSc1ccc(/C=C(/NC(=O)c2ccc(C)cc2)C(=O)Nc2cccc(F)c2)cc1	–	20µM
C=C(C)C(=O)/C=C/c1ccc(Br)cc1	–	–
Cc1ccc(C(=O)C(OC(=O)CN2C(=O)c3ccccc3C2=O)c2ccccc2)cc1 (stereo not given)	–	?
CO[C@@H]1/C=C\O[C@]2(C)Oc3c(C)c(O)c4c(O)c(c(CN5CCN(C)CC5)c(O)c4c3C2=O)NC(=O)/C(C)=C\C=C[C@@H](C)[C@@H](O)[C@H](C)[C@@H](O)C(C)[C@H](OC(C)=O)[C@@H]1C (stereo not given in full)	–	?
Cc1ccc2c(Cl)c(C(=O)Nc3ccc4c(c3)OCO4)sc2c1	–	20µM
CCOc1ccccc1NC(=O)C(C)Sc1cc(-c2ccccc2)nc(C)n1 (stereo not given)	–	–
COc1ccc(CNC(=O)c2sc3nc4n(c(=O)c3c2C)CCCC4)cc1	–	–
COc1ccc(NC(=O)CSc2nnc(NC(=O)Nc3ccccc3)s2)cc1OC	–	–
COc1ccc(-c2csc(NC(=O)c3nc(-c4ccccc4)oc3C)n2)cc1	–	7.9µM
Cc1nnc(N2CCC(C(=O)NCc3ccc(F)cc3)CC2)c2nn(-c3ccc(Cl)cc3)c(C)c12	–	–
O=C(Nc1ccc(F)c(Cl)c1)C1CCN(S(=O)(=O)c2ccc3[nH]c(=O)ccc3c2)CC1	–	–
COc1cc(/C=N/NC(N)=S)ccc1OCc1ccc(C)cc1	2.2µM	1µM
COc1ccc(C)cc1NC(=O)CSc1nnc(-c2ccc(C)cc2)o1	–	–
SMILES	Cruzain inh Det	Cruzain inh noDet
CCOc1ccc(Br)cc1S(=O)(=O)Nc1ccc(NC(=O)c2ccccc2F)cc1	–	25.1µM
O=S(O)O.O=S(O)O.[Co].[NH2-].[NH2-].[NH2-].[NH2-]	–	–
C1=C(c2ccccc2)Nc2nnnn2C1c1cccs1 (stereo not given)	–	–
Cc1cccc(C(=O)Nc2nnc(SCC(=O)Nc3ccc4c(c3)oc3ccccc34)s2)c1	–	20µM
O=S(=O)(NCc1ccccc1)c1ccc2[nH]c3c(c2c1)CCCCC3	–	?
O=C(Cn1c2ccccc2c(=O)c2ccccc21)N/N=C/c1cc([N+](=O)[O-])ccc1N1CCCCC1	–	10µM
Nc1ccc(C(=O)n2c3ccccc3c3ccccc32)cc1	–	25µM
C[N+](C)(C)c1ncnc2c1ncn2[C@@H]1CCCCO1	–	–
CC(C)c1ccc2c(c1)CC[C@H]1[C@@](C)(CN)CCC[C@@]21C	–	–
CCc1ccc(NC(=O)CCCc2nnc3n(C(C)CC)c(=O)c4sccc4n23)cc1 (stereo not given)	–	?
Cc1ccc(NC(=O)Cn2c(SCc3cccc(F)c3)nc3ccncc32)c(C)c1	–	–
c1ccc2cc3c(cc2c1)-c1cccc2cccc-3c12	–	–
O=C(Nc1ccccc1)N1CC[C@@]2(CCCN(C(=O)c3csnn3)C2)C1	–	–
[Cl][Pd][Cl].[S-]C1=C2N=CN[C-]2[NH+]=C[N-]1.[S-]c1ncnc2[nH]cnc12	–	–
Cc1ccc(Cl)cc1N(C)C(=O)c1cc2ccc3cccnc3c2[nH]1	–	–
CC(=O)OCC(=O)[C@@]12OC(C)(C)O[C@@H]1C[C@H]1[C@H]3C[C@H](F)C4=CC(=O)C=C[C@@]4(C)[C@]3(F)[C@H](O)C[C@@]12C	–	–
O=C(CSCc1ccc(F)cc1)N1CCc2c([nH]c3ccccc23)C1c1ccccc1 (stereo not given)	–	–
COc1ccc(C2c3[nH]c4ccc(OC)cc4c3CCN2C(=O)Nc2ccccc2)cc1 (stereo not given)	–	25µM
Cc1c(C(=O)Nc2ccc(Br)cc2F)oc2ccc(S(=O)(=O)N3CCCCC3)cc12	–	–
CCc1cccc(NC(=O)Cn2c(=O)n(Cc3ccccc3)c(=O)c3c(C)c(C(=O)N(C)C)sc32)c1	–	?
COc1ccc(CNC(=O)c2cc3cccc4c3n2CC(C)S4)cc1 (stereo not given)	–	–
Cc1ccc(-c2cc(-c3ccccc3)[nH]c(=S)c2C#N)cc1	–	15.8µM
CC(=O)N1CCN(c2nc(-c3ccco3)c3c(c2C#N)CC(C)(C)SC3)CC1	–	?
Cc1ccc(S(=O)(=O)NNC(=O)c2cc3cc4ccccc4nc3s2)cc1	–	–
O=C(O)[C@@H]1CS[C@@]2(CCCN(Cc3ccccc3)C2)N1	–	–
SMILES	Cruzain inh Det	Cruzain inh noDet
Cc1ccc(CNC(=O)c2ccc3c(c2)c(C)c(C)n3Cc2ccc(Cl)cc2)o1	–	?
O=C(Cn1nc(-c2ccccc2)c2c(c1=O)CCCC2)Nc1ccc(F)c(Cl)c1	–	–
N=C(N)n1cc(/C=N\N=C(N)N)cn1	–	–
COc1ccccc1C(=O)NCC(=O)OCc1ccc(Br)cc1	–	–
CC(=O)c1ccc(NC(=O)C2CCC(CNS(=O)(=O)c3ccc(Br)s3)CC2)cc1 (stereo not given)	–	–
N#C/C(=C/c1cn(Cc2ccccc2Cl)c2ccccc12)C(=O)Nc1cccc(Cl)c1	–	3.2µM
Cc1c(NC(=O)c2ccccc2)cccc1[N+](=O)[O-]	–	–
Cc1ccc(NC(=O)c2ccc(CNS(=O)(=O)c3cccc(C(F)(F)F)c3)cc2)cc1	–	25.1µM
O=C(O)C(Cc1cccs1)C(=O)O	–	–
Cc1nc2ccc(S(=O)(=O)NC(C(=O)N3CCN(c4ccc(Cl)cc4)CC3)C(C)C)cc2s1 (stereo not given)	–	–
O=C(Nc1nc2c(s1)CCCC2)c1cc(-c2ccncc2)nc2ccccc12	–	?
COc1cccc(NC(=O)CSc2nc3c([nH]c4ccccc43)c(=O)n2-c2cc(C)cc(C)c2)c1	–	16µM
CC1(C)CC2CC(C)(CN2S(=O)(=O)c2ccc(C(=O)Nc3ccc(S(=O)(=O)N4CCOCC4)cc3)cc2)C1 (stereo not given)	–	–
O=C(CSc1ncnc2c1cnn2-c1ccccc1)Nc1ccc2c(c1)OCO2	–	–
COc1ccc(Cl)cc1NC(=O)CSc1nc(-c2ccco2)cc(C(F)(F)F)n1	–	–
COc1ccccc1NS(=O)(=O)c1cccc(C(=O)N/N=C/c2ccc3c(c2)OCCO3)c1	–	?
COc1ccc(CNC(=O)c2cc(Nc3ccccc3C)nc3ccccc23)cc1	–	25.1µM
